Screening results (PubChem)
Shown are actives, neighbours in structure and some others; about 19% of the full set was active somewhere.
Cycloheximide cs – counter-screen hit for Shiga toxin inhibitors, cycloheximide; cell reporter, cycloheximide protein synthesis inhibition counterscreen; max response, %; 300,000 tested, 12% active; in the data active means max response mostly above about 13%, no sharp cut-off; inactive means mostly below about 14%; further: read at 38.3 µM for the half of the compounds with a filed dose; 0% is about no effect
Pf growth 48h – P. falciparum growth inhibition at 48 hours (one generation). P. falciparum luciferase growth in erythrocytes, 48 h. Potency, µM (highest dose often 28.7 µM), without a hit: top-dose activity change, negative = inhibition, hits mostly inhibitors. 310,000 tested, 5.9% active. AID 504832; further: potency means the concentration at half of the fitted maximal effect; on the % scale 0 is the no-effect control and ±100 the full control effect
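Cell-based growth assay: transgenic P. falciparum expressing firefly luciferase, cultured in red cells within RPMI 1640 containing 0.5% w/v Albumax, 24 mM bicarbonate and gentamycin. A drop in luciferase activity indicates inhibition.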
AMA1-RON2 inh – inhibitors of Plasmodium falciparum AMA1-RON2 interaction; 360,000 tested, 0.2% active; AlphaScreen AMA1-biotinylated RON2 peptide binding; Potency, µM (titrated, usually from 58.2 µM), without a hit: at the highest dose activity change, negative = inhibition, usual class: inhibitors;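 further: potency means the concentration at half of the fitted maximal effect; 0% = vehicle wells and -100% = peptide control; nearly all actives have a fitted effect of over 45% in size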
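AMA1 (3D7) with his tag at 25 nM final met compounds first, then biotinylated RON2 peptide at 25 nM; detection used donor plus acceptor beads, 10 µg/mL apiece, read by AlphaScreen after 30 min at room temperature.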
SARS PLpro yeast – inhibitors of SARS-CoV papain-like protease in yeast; S. cerevisiae expressing SARS-CoV PLpro, growth rescue; Potency, µM (titrated, usually from 32.9 µM), for the others: at the highest dose activity, positive = growth rescue, most hits filed as activators; 330,000 tested, 0.19% active; AID 485353; calls by dose curve; further: potency means the concentration at half of the fitted maximal effect; 0% is about no effect; nearly all actives have a fitted effect of over 55% in size
Shiga inhibitor – Shiga toxin inhibition | Vero cells, Shiga toxin protein synthesis inhibition reporter | inhibition, % at 38.7 µM | 290,000 tested, 9.2% active | AID 2315; in the data active means inhibition mostly above about 28%, no sharp cut-off; inactive means mostly below about 43%; further: 0% is about no effect
Pf growth 96h – P. falciparum growth inhibition at 96 hours; P. falciparum luciferase reporter growth, 96 h; Potency, µM (series often up to 28.7 µM), for the others: at the highest dose activity change, negative = inhibition, hits mostly inhibitors; 320,000 tested, 6.9% active; AID 504834; further: potency means the concentration at half of the fitted maximal effect; on the % scale 0 is the no-effect control and ±100 the full control effect
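Two-generation exposure (96 h) targets delayed-death phenotype. Reporter parasites carrying integrated firefly luciferase, in red cells at 2% hematocrit and 0.05% parasitemia final, kept at 37 C, 5% CO2; luminescence loss indicates inhibition.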
Active calls of the source: *; i = inactive; u = inconclusive; x = not tested or not shown; ! = a repeat was not active; [ ] = remark or other dose. Unless noted, the call rests on the fitted dose curve; in most records, active means well fitted curve in the direction sought with a large enough effect; inconclusive means small, poorly fitted or top-dose-only effect, or another doubt; inactive means no such curve, though single readings can be large; an effect the other way counts as inactive or inconclusive.

SMILES	Cycloheximide cs	Pf growth 48h	AMA1-RON2 inh	SARS PLpro yeast	Shiga inhibitor	Pf growth 96h
O=C(Nc1ccc2[nH]ncc2c1)c1ccccc1	22.5*	129.9%	-2.0%	-6.0%	25.2	86.0%
N#Cc1ccc2c(c1)C[C@]1(c3ccsc3)Oc3c(c(=O)oc4ccc(F)cc34)C2O1	-4.2	1.51µM*	x	-18.5%[6.58 µM]	i	73.3%[5.75 µM]
CCc1cc(=O)oc2c3c(cc(OCC(=O)NCc4ccncc4)c12)OC(C)(C)CC3	-1.4	10.4µM*	-11.2%	-3.7%	-3.0	u
CC1OC(OC2C(CO)OC(OC3C(CO)OC(O)C(O)C3O)C(O)C2O)C(O)C(O)C1NC1C=C(CO)C(O)C(O)C1O (centres undefined)	-5.0	x	x	x	-3.6	x
O=C(CN(C(=O)c1csnn1)c1cccc2ccccc12)NC1CCCC1	1.1	-7.0%	18.7%	6.9%	-21.5	40.7%
Cc1cnc(C(=O)Nc2ccc(S(=O)(=O)NCC(C)C)cc2)cn1	-3.9	u	0.0%	0.2%	22.5	9.28µM*
CCOC(=O)c1nc(C)sc1-c1ccnn1S(=O)(=O)c1cccc(Cl)c1	1.0	-15.3%	-0.8%	-0.5%	16.8	4.2%
COc1ccc(F)cc1S(=O)(=O)NCC1CCCO1 (centres undefined)	-2.0	-11.3%	1.2%	-0.9%	x	u
Cc1ccc(C)c(NC(=O)C2C3CCCC2C3c2ccccc2)c1 (centres undefined)	-1.5	-6.1%	-12.0%	11.4%	-3.3	11.7µM*
C[C@@H]1CCC[C@@]2(O[C@@H](CCO)C[C@@H](O)[C@@H]2O)O1	x	x	5.0%	x	x	x
COc1ccccc1-c1cc(NC=O)c2ncc(-c3ccc(S(C)(=O)=O)cc3)n2c1	x	x	16.7%	x	x	x
Clc1cccc(CSc2ccc(-c3ccco3)nn2)c1	31.2*	38.1%	u	-0.9%	61.1*	11.1%
CCN(CC)CCn1c2c(c(SCC(=O)Nc3nccs3)nc1=O)CCCC2	x	u	-5.4%	-2.3%	x	-8.8%
O=C1N(c2ccccc2C(F)(F)F)O[C@@]1(c1ccccc1)C1CCCC1	x	0.738µM*	39.7%	-14.7%	x	0.828µM*
S=c1[nH]nc(-c2cc(-c3ccco3)[nH]n2)n1-c1ccccc1Cl	2.6	0.3%	40.3%	-9.5%	6.6	-19.4%
Cc1ccccc1NC(=O)Cc1nc(CCl)cs1	1.2	u	-0.3%	9.8%	-3.0	u
CN(Cc1c(F)cccc1Cl)C(=O)c1cnc2ccccc2n1	11.7*	u	5.1%	-4.1%	43.1	8.4%
O=C(CSc1ncn(-c2ccccc2)n1)c1cccs1	63.5*	107.0%	-15.1%	-5.4%	88.4*	x
CSc1ccccc1NC(=S)NC1CCCC1	-0.5	u	1.5%	8.8%	-10.5	u
CCCCN(C)S(=O)(=O)c1ccc(C(=O)Nc2nnc(CSC)o2)cc1	-1.2	u	100.8%	-16.6%	-18.9	13.1µM*
O=C(NC1CCCCCC1)c1c(O)c2ccccc2[nH]c1=O	25.0*	u	59.1%	-15.2%	84.4*	6.2%
Cc1ccccc1N/C=C/C(=C(C#N)C#N)N(C)C	-1.5	-5.9%	-1.3%	-2.5%	18.7	2.0%
COc1ccc2cc(C(=O)NCc3ccccc3CN3CCCC3)ccc2c1	x	9.28µM*	0.0%	14.0%	x	u
CCCCCCC(=O)N1C/C=C\C(c2ccc(OC)cc2)N(Cc2ccc(F)cc2)C(=O)[C@H]1Cc1ccccc1 (some centres undefined)	-5.3	9.28µM*	-2.2%	-9.0%	-6.3	7.38µM*
O=[N+]([O-])c1cccc(/C=C/c2nc[nH]c2[N+](=O)[O-])c1	-2.9	u	7.9%	-0.5%	-1.3	1.47µM*
SMILES	Cycloheximide cs	Pf growth 48h	AMA1-RON2 inh	SARS PLpro yeast	Shiga inhibitor	Pf growth 96h
O=C(CCSc1ccccc1)Nc1ccccc1C(=O)N1CCCC1	5.4	5.8%	-12.9%	18.7%	-5.9	-3.8%
COc1ccc(/C=C(/NC(=O)c2ccccc2)C(=O)N2CCOCC2)cc1OC	5.0	3.9%	8.7%	-0.2%	4.5	3.9%
C#CC[N+]1(CC#Cc2cccc3ccccc23)CCOCC1	1.0	3.7µM*	12.3%	0.9%	-0.8	-4.9%
COc1ccc(NCc2nc3ccccc3n2CCOc2ccccc2)cc1	46.8*	-5.5%	u	-22.9%	84.3*	42.4%
COC(=O)c1sccc1NC(=O)Nc1ccc(C)cc1C	25.5	0.0%	-8.1%	-0.5%	-1.2	-22.5%
CCc1nc(Nc2ccccc2F)c2oc3ccccc3c2n1	8.3	-2.3%	u	-1.4%	24.0	u
O=C1C2CCCN2C(=O)N1CCCCN1CCN(c2cccc(Cl)c2)CC1 (centres undefined)	-1.6	-9.8%	-8.1%	3.5%	-4.6	13.1µM*
COc1ccccc1CNC(=O)c1cc(-c2ccccc2C)n(CC2CC(c3cccc([N+](=O)[O-])c3)=NO2)n1 (centres undefined)	x	5.22µM*	6.9%	5.3%	x	u
CCOc1ccc(-c2nnn(CC(=O)Nc3cccc(OC)c3)n2)cc1OCC	1.0	-23.4%	-3.0%	-1.3%	-2.5	11.7µM*
CC(=O)Oc1ccc(Cl)cc1/C=C/c1cc(OC(C)=O)c2ccccc2n1	19.8*	1.65µM*	x	0.8%	33.9*	u
Cc1ccc(S(=O)(=O)N2CCOCC2)cc1C(=O)OCCOc1cccc(Cl)c1	x	u	6.9%	-6.1%	x	10.4µM*
COc1cccc(CNC(=O)CSc2ccc(-c3ccco3)nn2)c1	-1.6	-3.8%	5.8%	0.2%	21.5	1.8%
CCOC(=O)Cn1nnnc1CN(Cc1cccs1)Cc1cc2cc(C)cc(C)c2[nH]c1=O	-0.6	x	-8.0%	6.6%	14.6	10.4µM*
Cc1ccc(C2OC(=O)c3ccccc32)cc1 (centres undefined)	6.8	16.9%	-2.1%	-7.7%	-4.6	-3.2%
Cc1cccc(C(=O)Nc2cccc(C(=O)N3CCOCC3)c2)c1	18.6	x	0.2%	3.5%	8.6	138.1%
COc1ccc(C2c3[nH]c4ccccc4c3C[C@H]3C(=O)N(c4ccccc4C(=O)NCCN4CCOCC4)C(=O)N23)cc1 (some centres undefined)	1.5	13.1µM*	-9.7%	2.9%	-0.3	u
Cc1noc(C)c1COc1cccc(C(=O)Nc2ccc(Br)cc2F)c1	x	x	-7.7%[11.6 µM]	-8.7%	x	x
O=C(O)C1C2C=CC(C2)C1C(=O)NCCCN1CCOCC1 (centres undefined)	16.0	5.5%	3.2%	6.7%	-18.8	11.7µM*
N/C(=N\OC(=O)c1ccc(Br)cc1)c1ccncc1	45.3*	77.7%	-25.3%	-2.0%	51.5*	-23.7%
O=C(NC1CCN(Cc2ccccc2)CC1)c1ccccc1	-5.9	12.7%[0.00184 µM]	0.7%	-1.0%	-5.0	-4.8%
Cc1c(-c2cccs2)[n+](=O)c2c(n1[O-])CCCCC2	-5.2	-2.7%	-3.8%	-2.7%	-10.6	10.4µM*
